PubChem BioAssay (Tox21)
Unmarked numbers belong to inactive results. Inconclusive results are not listed. A call without a number means that no potency is given here. Activity calls are given as the source filed them. Unless noted, calls come from the whole dose curve; as a rule, active = well fitted curve in the direction sought with a large enough effect in the repeat runs; inconclusive = weak or mixed curves; inactive = no such curve, though single readings can be large; an effect the other way counts as inactive or inconclusive.

Legend:
[1] = qHTS assay to identify small molecule antagonists of the estrogen receptor alpha (ER-alpha) signaling pathway using the BG1 cell line in the presence of 0.1 nM 17-beta-estradiol - cell viability counter screen (AID 1259241); note: nearly all actives have a fitted effect of over 40% in size
In short: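 VM7Luc4E2 cells (endogenous ER-alpha, 4×ERE-luciferase), hormone-starved 5 days in charcoal-stripped FBS, were treated with compounds plus 0.1 nM 17beta-estradiol for 22 hr at 37C; viability read in same wells as CellTiter-Fluor live-cell protease fluorescence.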

[2] = qHTS assay to identify small molecule antagonists of the androgen receptor (AR) signaling pathway using the MDA cell line in the presence of 0.5 nM R1881 - cell viability counter screen (AID 1259242); note: nearly all actives have a fitted effect of over 45% in size
In short: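 Fluorescence from CellTiter-Fluor, which reports protease activity of live cells, was read 30 min after reagent addition to MDA-kb2 cells that had been incubated 16 hr with compound and 0.5 nM R1881.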

[3] = target: Estrogen receptor (Homo sapiens) (UniProt P03372); assay: qHTS assay to identify small molecule antagonists of the estrogen receptor alpha (ER-alpha) signaling pathway using the BG1 cell line in the presence of 0.1 nM 17-beta-estradiol (AID 1259244); note: nearly all actives have a fitted effect of over 50% in size
Estrogen receptor (Homo sapiens), sequence (P03372 whole entry, looked up): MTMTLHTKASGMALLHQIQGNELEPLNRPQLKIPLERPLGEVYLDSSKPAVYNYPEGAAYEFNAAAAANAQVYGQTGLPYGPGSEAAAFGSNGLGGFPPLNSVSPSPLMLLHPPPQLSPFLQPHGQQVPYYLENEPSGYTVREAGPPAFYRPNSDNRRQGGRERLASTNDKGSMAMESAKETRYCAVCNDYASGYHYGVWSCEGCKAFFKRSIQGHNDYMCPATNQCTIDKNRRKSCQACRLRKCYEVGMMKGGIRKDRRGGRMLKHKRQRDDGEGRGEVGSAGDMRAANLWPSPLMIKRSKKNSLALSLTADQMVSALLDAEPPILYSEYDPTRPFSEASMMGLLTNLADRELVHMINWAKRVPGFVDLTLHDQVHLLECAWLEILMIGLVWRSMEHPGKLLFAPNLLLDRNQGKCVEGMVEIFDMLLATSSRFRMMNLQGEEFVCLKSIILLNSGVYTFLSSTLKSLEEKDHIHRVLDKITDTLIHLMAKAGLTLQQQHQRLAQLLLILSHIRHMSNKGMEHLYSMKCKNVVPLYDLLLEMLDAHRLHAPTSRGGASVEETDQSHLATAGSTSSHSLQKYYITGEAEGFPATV
In short: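 Quantitative high-throughput screen in VM7Luc4E2 cells: compound plus 0.1 nM E2 (final), 22 h, 37C, 5% CO2; ONE-Glo added, 30 min room temperature, luminescence measured.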

[4] = qHTS assay to identify small molecule HDAC inhibitors (AID 1259364); note: nearly all actives have a fitted effect of over 45% in size; note: potency is the fitted concentration of half-maximal effect
In short: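 Endogenous HDAC class I/II activity was measured in wild-type HCT-116 cells by HDAC-Glo luminescence after 2 h compound treatment.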

[5] = qHTS assay to identify small molecule HDAC inhibitors - cell viability counter screen (AID 1259365); note: series mostly up to about 92 µM; nearly all actives have a fitted effect of over 50% in size
In short: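 Wild-type HCT-116 cells were seeded at 1,500 per well, incubated overnight at 37 C, then exposed to compounds in DMSO for 2hr. Viability was read by CellTiter-Glo luminescence after 30min at room temperature.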

[6] = qHTS assay to identify small molecule agonists of the sonic hedgehog signaling (Shh) pathway (AID 1259368; calls by dose curve; note: series mostly up to about 92 µM; nearly all actives have a fitted effect of over 15% in size)
In short: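 Luminescent signal was taken as a measure of Gli1-controlled luciferase expression in stably transfected NIH/3T3-derived cells that had been treated for 24 hr with compounds delivered in DMSO.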

[7] = qHTS assay to identify small molecule antagonists of the sonic hedgehog signaling (Shh) pathway (AID 1259369; calls by dose curve; note: nearly all actives have a fitted effect of over 45% in size)
In short: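 Screening used 3T3Gli1-Luc cells at 2,000 per well, compounds delivered in DMSO, and conditioned medium as agonist stimulus; plates incubated 24hr at 37 C and 5% CO2 before a 30min luciferase step.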

[8] = target: Estrogen receptor beta (Homo sapiens) (UniProt Q92731); assay: qHTS assay to identify small molecule agonists of the estrogen receptor beta (ER-beta) signaling pathway (AID 1259377; active = well fitted activation curve with a large enough effect in the signal ratio in the repeat runs, not every such curve was filed as active; the % refers to the signal ratio)
Estrogen receptor beta (Homo sapiens), sequence (Q92731 whole entry, looked up): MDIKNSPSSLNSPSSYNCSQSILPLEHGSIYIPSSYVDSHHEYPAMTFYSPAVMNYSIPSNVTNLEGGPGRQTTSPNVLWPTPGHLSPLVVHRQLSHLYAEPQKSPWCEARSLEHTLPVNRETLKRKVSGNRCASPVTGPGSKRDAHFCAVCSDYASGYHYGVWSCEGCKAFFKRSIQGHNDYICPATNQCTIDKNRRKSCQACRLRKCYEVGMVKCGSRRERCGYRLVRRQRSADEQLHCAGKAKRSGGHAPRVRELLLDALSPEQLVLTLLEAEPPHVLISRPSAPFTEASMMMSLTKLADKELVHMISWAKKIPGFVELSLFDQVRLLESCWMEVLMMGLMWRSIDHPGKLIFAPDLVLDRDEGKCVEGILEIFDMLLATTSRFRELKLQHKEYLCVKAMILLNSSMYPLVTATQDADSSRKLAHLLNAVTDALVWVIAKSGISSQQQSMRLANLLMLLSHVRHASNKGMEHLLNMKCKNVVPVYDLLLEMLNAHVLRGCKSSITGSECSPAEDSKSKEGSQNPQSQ
In short: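 ER-beta-UAS-bla HEK293T (GripTite) cells carrying a UAS-driven beta-lactamase reporter, in medium with 2% charcoal-stripped FBS, were exposed to compounds for 16 hr at 37C; LiveBLAzer B/G FRET substrate was then added and fluorescence read after 2 hours at room temperature.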

[9] = target: Estrogen receptor beta (Homo sapiens) (UniProt Q92731); assay: qHTS assay to identify small molecule antagonists of the estrogen receptor beta (ER-beta) signaling pathway (AID 1259378; active = well fitted inhibition curve with a large enough effect in the signal ratio in the repeat runs, not every such curve was filed as active; the % refers to the signal ratio)
In short: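 Antagonist mode: compounds added to beta-lactamase reporter HEK293T ER-beta-UAS cells stimulated with E2 (1nM final), 16 hr at 37C. LiveBLAzer B/G FRET substrate, 2 hours room temperature, fluorescence read-out.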

[10] = qHTS assay to identify small molecule agonists of the androgen receptor (AR) signaling pathway in the presence of an antagonist - cell viability counter screen (AID 1259379);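 note: MDA-kb2 human breast cancer cells carrying an MMTV luciferase reporter; series mostly up to about 92 µM; nearly all actives have a fitted effect of over 25% in size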
In short: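 In MDA-kb2 cells (human breast carcinoma, MMTV-luciferase), compounds at 15 concentrations plus 3.0uM nilutamide; 16 hr, 37C, 0% CO2; CellTiter-Fluor fluorescence read for viability.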

[11] = qHTS assay to identify small molecule antagonists of the estrogen receptor beta (ER-beta) signaling pathway - cell viability counter screen (AID 1259382); note: series mostly up to about 92 µM; nearly all actives have a fitted effect of over 55% in size
In short: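 Tox21 10K library tested in qHTS format on ER-beta-bla HEK293T cells stimulated with 1nM E2; 16 hr treatment at 37C. Same-well CellTiter-Glo luminescence served as the cell viability measure.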

[12] = target: Estrogen receptor (Homo sapiens) (UniProt P03372); assay: qHTS assay to identify small molecule agonists of the estrogen receptor alpha (ER-alpha) signaling pathway in the presence of an antagonist (AID 1259383; calls by dose curve; note: nearly all actives have a fitted effect of over 15% in size; note: potency is the fitted concentration of half-maximal effect; for activation: top concentration of the series differs between compounds)
In short: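 In VM7Luc4E2 cells, 4,000 per well, compounds at 15 concentrations were co-incubated 22hr at 37C with 10.0nM final ICI-182,780. Luminescence from the stably transfected 4×ERE-luciferase reporter was recorded 30min after ONE-Glo addition.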

[13] = qHTS assay to identify small molecule agonists or antagonists of the thyroid stimulating hormone receptor (TSHR) signaling pathway - wild type cell line counter screen (AID 1259384; calls by dose curve)
In short: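 Counter screen in untransfected Hek293: compounds (15-point titration, triplicate) plus phosphodiesterase inhibitor Ro20-1724 added after 18 h plating; 30 min RT. Intracellular cAMP via competitive d2/cryptate immunoassay, 1 h incubation.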

[14] = target: Thyrotropin receptor (Homo sapiens) (UniProt P16473); assay: qHTS assay to identify small molecule antagonists of the thyroid stimulating hormone receptor (TSHR) signaling pathway (AID 1259385; calls by dose curve; note: nearly all actives have a fitted effect of over 20% in size)
Thyrotropin receptor (Homo sapiens), sequence (P16473 whole entry, looked up): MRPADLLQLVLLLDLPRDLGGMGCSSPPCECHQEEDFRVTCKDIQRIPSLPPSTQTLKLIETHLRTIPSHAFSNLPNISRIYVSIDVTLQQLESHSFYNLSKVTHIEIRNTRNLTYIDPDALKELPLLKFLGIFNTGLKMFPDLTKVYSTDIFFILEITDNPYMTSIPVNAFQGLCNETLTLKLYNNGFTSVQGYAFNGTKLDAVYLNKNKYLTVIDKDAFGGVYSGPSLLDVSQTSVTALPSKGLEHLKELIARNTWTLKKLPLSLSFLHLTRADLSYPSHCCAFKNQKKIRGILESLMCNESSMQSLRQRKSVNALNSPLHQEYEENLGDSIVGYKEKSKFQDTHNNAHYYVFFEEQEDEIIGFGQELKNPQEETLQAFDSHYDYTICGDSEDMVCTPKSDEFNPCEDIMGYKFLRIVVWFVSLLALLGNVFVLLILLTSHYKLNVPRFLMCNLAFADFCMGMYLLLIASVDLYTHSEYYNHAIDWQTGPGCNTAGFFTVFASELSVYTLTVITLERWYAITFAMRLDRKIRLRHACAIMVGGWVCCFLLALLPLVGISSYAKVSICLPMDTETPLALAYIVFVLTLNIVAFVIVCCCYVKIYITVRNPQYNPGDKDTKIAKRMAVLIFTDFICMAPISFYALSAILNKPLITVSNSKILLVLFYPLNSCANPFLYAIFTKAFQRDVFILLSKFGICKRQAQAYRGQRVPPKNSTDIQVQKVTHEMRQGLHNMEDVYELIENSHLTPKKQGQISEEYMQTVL
In short: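 Antagonist mode: compound-treated TSHR-expressing HEK293 cells were stimulated with 1.5 ng/mL TSH (final) in presence of Ro20-1724 for 30 min at RT. HTRF cAMP detection after 1 h; each compound tested at 15 concentrations, triplicate.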

[15] = qHTS assay to identify small molecule agonists of the sonic hedgehog signaling (Shh) pathway - cell viability counter screen (AID 1259366); note: nearly all actives have a fitted effect of over 50% in size
In short: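 NIH/3T3-derived 3T3 Gli1-Luc cells (stable Gli1-responsive firefly luciferase reporter) were seeded, rested 4 hr at 37 C/5% CO2, then exposed to compounds in DMSO for 24 hr; viability was read by CellTiter-Fluor fluorescence in the same wells.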

[16] = qHTS assay to identify small molecule antagonists of the sonic hedgehog signaling (Shh) pathway - cell viability counter screen (AID 1259367); note: nearly all actives have a fitted effect of over 55% in size
In short: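 Cells: 3T3 Gli1-Luc, 2,000/well, 4 hr pre-incubation. Compounds in DMSO, then conditioned medium. Incubation 24 hr, 37C, 5% CO2. CellTiter-Fluor at 23 hr, 1 hr, fluorescence.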

[17] = qHTS assay to identify small molecule agonists of the estrogen receptor beta (ER-beta) signaling pathway - cell viability counter screen (AID 1259380); note: nearly all actives have a fitted effect of over 30% in size
In short: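 Viability of ER-beta-UAS-bla HEK293T cells was determined by CellTiter-Glo luminescence following 16 hr treatment with test compounds at 37C.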

[18] = qHTS assay to identify small molecule phospholipidosis (PLD) inducers (AID 1259344; active = well fitted curve in the direction sought with a large enough effect; an effect the other way counts as inactive or inconclusive)
In short: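 Phospholipidosis is scored by imaging LipidTOX-stained pits in HepG2 cells exposed to compound for 24 h at 37 C; pit counts and integrated intensities per well and per cell serve as outputs.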

| Structure (SMILES) | Potency [1] | Potency [2] | Potency [3] | Potency [4] | Potency [5] | Potency [6] | Potency [7] | Potency [8] | Potency [9] | Potency [10] | Potency [11] | Potency [12] | Potency [13] | Potency [14] | Potency [15] | Potency [16] | Potency [17] | Potency [18] |
| --- | --- | --- | --- | --- | --- | --- | --- | --- | --- | --- | --- | --- | --- | --- | --- | --- | --- | --- |
| [Cl][Nd]([Cl])[Cl] | inactive | inactive | inactive | inactive | inactive | inactive | inactive | inactive | inactive | inactive | inactive | inactive | inactive | inactive |  |  |  |  |
| CCCCCCOC(=O)CCCCC | inactive | inactive |  | inactive | inactive | inactive | inactive | inactive | inactive | inactive | inactive |  | inactive | inactive | inactive | inactive | inactive |  |
| C/C(C=O)=C\c1ccccc1 | inactive | inactive | inactive | 30 µM (active) |  | inactive | inactive | inactive | inactive | inactive | inactive | inactive | inactive | inactive | inactive | inactive | inactive |  |
| CCN(CC)CCOC(=O)C(c1ccccc1)c1ccccc1 | inactive | inactive |  | inactive |  |  | inactive | inactive | inactive | inactive | inactive |  | inactive |  | inactive | inactive |  | inactive |
| Cc1c[nH]c2ccccc12 | inactive | inactive |  | inactive |  | inactive |  |  |  | inactive | inactive |  | inactive | inactive |  | inactive |  | inactive |
| O=C(O)c1ccc(O)cc1O | inactive | inactive |  | inactive | inactive | inactive | inactive | inactive | inactive | inactive | inactive |  | inactive | inactive | inactive | inactive | inactive |  |
| c1ccc(CNc2ncnc3c2ncn3C2CCCCO2)cc1 (centres undefined) | inactive | inactive | inactive |  | inactive |  | inactive |  |  | inactive | inactive | 7.7 µM (active) |  |  | inactive | inactive | inactive |  |
| Nc1ccc(S(=O)(=O)NCc2ccccc2)cc1 | inactive | inactive |  | inactive | inactive | inactive | inactive | inactive | inactive | inactive | inactive |  | inactive | inactive | inactive | inactive |  | inactive |
| CC(O)Cn1cnc2c1c(=O)n(C)c(=O)n2C (centres undefined) | inactive | inactive |  | inactive | inactive | inactive | inactive | inactive | inactive | inactive | inactive |  |  |  | inactive | inactive | inactive | inactive |
| CC(=O)OCCC(C)CC(C)(C)C (centres undefined) | inactive | inactive | inactive | inactive |  |  | inactive |  |  |  | inactive | inactive | inactive | inactive |  | inactive | inactive |  |
| Cc1cccc(C)c1NC(=O)c1cc(S(N)(=O)=O)c(Cl)cc1O | inactive | inactive |  | inactive |  | inactive | inactive | inactive | inactive | inactive | inactive |  | inactive | inactive |  | inactive | inactive | inactive |
| CC(C)OC(=O)c1ccccc1C(=O)OC(C)C | inactive | inactive | inactive | inactive |  | inactive | inactive |  |  | inactive | inactive | inactive | inactive | inactive | inactive | inactive | inactive |  |
| CC(C)Cc1ccc(CC(=O)O)cc1 | inactive | inactive |  | inactive | inactive | inactive |  | inactive |  | inactive | inactive |  |  |  | inactive | inactive | inactive | inactive |
| CC(=O)OCC1=C(C(=O)O)N2C(=O)[C@@H](NC(=O)CSc3ccncc3)[C@H]2SC1 | inactive | inactive |  | inactive | inactive | inactive | inactive | inactive | inactive | inactive | inactive |  | inactive | inactive | inactive | inactive | inactive | inactive |
| CC(C(=O)O)c1ccc(C(=O)c2cccs2)cc1 (centres undefined) | inactive | inactive |  | 29.8 µM (active) |  | inactive | inactive | inactive |  |  | inactive |  |  |  | inactive | inactive | inactive | inactive |
| C=C(C)C(=O)OCCC(F)(F)C(F)(F)C(F)(F)C(F)(F)C(F)(F)C(F)(F)F | inactive | inactive | inactive | inactive |  | inactive | inactive | inactive | inactive | inactive | inactive |  | inactive | inactive | inactive | inactive |  |  |
